# Source: PubChem BioAssay
# “And” between values parts separate entries of the source, which are not always exact repeats. Equal values may be shown once. Inconclusive results are not listed. For some assays here: Results with a measured potency or affinity are listed apart. The source made the active and inactive calls.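 How the source made its calls, unless noted: active means compounds killing one labelled cell type while sparing the other, by normalised counts and ratio limits, not self-fluorescent; inactive means the rest.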
# Key:
# [1] = differential killing of epithelial or mesenchymal cells, primary screen, imaging, PC-3E GFP, TEM4-18 mCherry, co-culture (AID 1345086); details: imaging cell counts, at 1 µM; for red/green cell ratio (normalised): actives lie on both sides, counts scaled to control wells, 1 = unselective;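 on all read-outs here: cells exposed to compound for 72 h before imaging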;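 on red/green cell ratio (normalised): normalised mesenchymal count divided by normalised epithelial count so high means epithelial killing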
# [2] = polyglutamine-triggered caspase-3 activation inhibitors, cell-based (AID 1583); details: polyglutamine-induced caspase-3 activation, cell assay; stronger effect = higher value;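 tested at 10 µM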
# [3] = suppressors of polyQ aggregation in yeast, 75Q-TubU reporter (AID 1593); details: Yeast 75Q polyglutamine aggregation reporter
# [4] = rescue of polyQ-huntingtin neuronal dysfunction in worms, whole organism, C. elegans mechanosensory neurons, N-terminal huntingtin (AID 1599); details: touch response, stronger effect = higher value
# [5] = inhibitors of mitochondrial cytochrome c release, biochemical, purified mitochondria (AID 1603); details: stronger effect = lower value;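 further: mouse liver mitochondria challenged with calcium chloride; signal normalized to the plate average as 100%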
# [6] = inhibitors of polyQ protein aggregation (AID 1604); details: polyglutamine-induced protein aggregation inhibition assay; stronger effect = higher value; tested at 2.5 µM
# [7] = protection against mutant huntingtin cytotoxicity, PC12 cells, LDH release (AID 1610); details: PC12 mutant huntingtin toxicity, final LDH at 4 uM, stronger effect = lower value
# [8] = enhancers of glutamate uptake in motor neurons, MN-1 cell line (AID 1612); details: MN-1 motor neuron cells, stronger effect = higher value;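 further: tested at 1 µM final; 0% = mean of DMSO vehicle wells on each plate; positive means more glutamate uptake than control and negative means less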
# [9] = reducers of polyQ inclusions in PC12 cells, cell-based, NGF-treated PC12, GFPQ80 (AID 1614); details: PC12 NGF-treated GFP-polyQ80 inclusion reduction;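 further: lower means fewer inclusions and 0 means no inclusions at all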
# [10] = suppressors of polyglutamine aggregation in yeast, 75Q-TubH (AID 1616); details: S. cerevisiae 75Q-TubH polyglutamine aggregation suppression; stronger effect = higher value
# [11] = circadian clock period modulators, cell-based, LOPAC library, luminescence reporter (AID 2774; call rule not given here;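 further: values are relative to mean of DMSO wells on each plate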); details: circadian reporter cells, at 7 µM, actives lie on both sides
# [12] = test system: Hepatitis C virus NS3 helicase; experiment: HCV NS3 helicase inhibitors, primary screen, biochemical, fluorescence polarization, LOPAC1280 library (AID 687035; in the data active means inhibition above about 37%); details: Purified HCV NS3 helicase, Cy5-dT15 ssDNA binding fluorescence polarization; stronger effect = higher value; concentration not given here
# [13] = Cy5 fluorescence quenching or enhancement artefacts, artefact control for HCV NS3 helicase inhibitor project, biochemical, LOPAC1280 (AID 687037; call rule not given here); details: Cy5-DNA-NS3h complex fluorescence interference counterscreen
# [14] = test system: Aerobactin synthetase IucA (Klebsiella pneumoniae); experiment: IucA aerobactin synthetase inhibitors, biochemical, Tocris library, absorbance (AID 1345561; call rule not given here;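 further: 100% = enzyme without compound and 0% = no enzyme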); details: purified IucA enzyme assay, absorbance (OD) read-out; stronger effect = lower value;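 tested at 8 µM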
# [15] = growth inhibition of DIPG glioma cells, dose response, cell-based, SU-DIPG-XVII, MIPE5.0, CellTiter-Glo, qHTS (AID 1347060; cut-off not given, nearly all actives have AC50 up to about 26 µM); details: SU-DIPG-XVII viability, CellTiter-Glo ATP luminescence
# [16] = growth inhibition of DIPG glioma cells, dose response, cell-based, JHH-DIPG-1, MIPE4.0, CellTiter-Glo, qHTS (AID 1347062; cut-off not given, nearly all actives have AC50 up to about 27 µM); details: JHH-DIPG-1 viability, CellTiter-Glo ATP luminescence
# [17] = growth inhibition of DIPG glioma cells, dose response, cell-based, SU-DIPG-IV, MIPE4.0, CellTiter-Glo, qHTS (AID 1347063; cut-off not given, nearly all actives have AC50 up to about 30 µM;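 further: compound exposure lasted 48 hours before the viability readout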); details: SU-DIPG-IV viability, CellTiter-Glo ATP luminescence
# [18] = viability loss in pontine glioma line – cell-based, SU-DIPG-XXV, MIPE5.0, CellTiter-Glo, qHTS, dose response (AID 1347065; cut-off not given, nearly all actives have AC50 up to about 26 µM;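 further: cells exposed to compound for 48 hours before ATP readout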); details: CellTiter-Glo ATP luminescence
# [19] = SU-DIPG-VI glioma cell viability, MIPE4.0 library, CellTiter-Glo luminescence, qHTS (AID 1347066; cut-off not given, nearly all actives have AC50 up to about 30 µM;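 further: cells exposed to compound for 48 hours before readout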); details: CellTiter-Glo ATP luminescence
# [20] = JHH-DIPG-1 glioma cell viability, MIPE5.0 library, CellTiter-Glo luminescence, qHTS (AID 1347067; cut-off not given, nearly all actives have AC50 up to about 26 µM;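 further: cells exposed to compound for 48 hours before readout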); details: JHH-DIPG-1 glioma viability, CellTiter-Glo ATP luminescence
# [21] = SU-DIPG-XXV glioma cell viability, MIPE5.0 library, qHTS (AID 1347068; cut-off not given, nearly all actives have IC50 up to about 30 µM;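 further: cells exposed to compound for 48 hours before viability readout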)
# [22] = sensitizers of A549 cells to miR-34 induction, primary screen, imaging, A549 dox-inducible miR-34, nuclei and caspase counts (AID 1347080;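 active means compounds whose cell count with miR-34 switched on is under 0.7 times the count with it off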); details: A549 miR-34 inducible, Hoechst nuclei count, 48 h
# [23] = phospholipid biosynthesis inhibitors in animal cells, primary screen, cell-based, LOPAC library, screen 4 (AID 1347384; call rule not given here); details: phospholipid biosynthesis inhibition screen, at 10 µM
# [24] = target: Mitogen-activated protein kinase 7 (Homo sapiens) (UniProt Q13164); experiment: ERK5 transactivation activators in reporter cells, primary screen, cell-based, HTS (AID 1508626;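 active means luciferase signal above three times the same-plate solvent-only control wells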;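 further: luciferase driven by Gal4-ERK5 fusion binding five Gal4 sites before minimal TATA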); details: HeLa Gal4-ERK5 transactivation, 18 h, at 5 µM, stronger effect = higher value
# Sequence of Mitogen-activated protein kinase 7 (Homo sapiens) (Q13164 whole entry, looked up, the tested form may be a part): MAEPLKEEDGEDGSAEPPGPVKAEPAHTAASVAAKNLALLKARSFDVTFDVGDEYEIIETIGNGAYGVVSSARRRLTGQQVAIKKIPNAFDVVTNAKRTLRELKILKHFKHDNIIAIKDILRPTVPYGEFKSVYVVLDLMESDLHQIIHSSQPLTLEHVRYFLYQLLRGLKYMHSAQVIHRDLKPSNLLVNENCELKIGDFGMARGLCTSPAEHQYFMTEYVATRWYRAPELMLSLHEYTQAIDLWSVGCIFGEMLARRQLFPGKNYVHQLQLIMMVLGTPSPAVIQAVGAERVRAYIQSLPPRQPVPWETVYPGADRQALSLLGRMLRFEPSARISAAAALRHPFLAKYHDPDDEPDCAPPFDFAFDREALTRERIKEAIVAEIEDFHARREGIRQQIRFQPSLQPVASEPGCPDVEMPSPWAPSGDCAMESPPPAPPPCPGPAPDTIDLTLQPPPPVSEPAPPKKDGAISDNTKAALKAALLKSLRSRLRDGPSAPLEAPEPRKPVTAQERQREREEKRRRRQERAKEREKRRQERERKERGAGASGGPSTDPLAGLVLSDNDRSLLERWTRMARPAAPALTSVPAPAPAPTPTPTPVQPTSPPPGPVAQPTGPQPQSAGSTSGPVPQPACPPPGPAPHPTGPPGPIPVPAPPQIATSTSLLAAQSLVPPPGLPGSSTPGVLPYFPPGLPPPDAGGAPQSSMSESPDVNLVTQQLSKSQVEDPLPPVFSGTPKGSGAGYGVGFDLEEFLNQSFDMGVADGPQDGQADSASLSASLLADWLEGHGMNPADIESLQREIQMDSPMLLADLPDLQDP
# [25] = viability rescue of complex I mutant cybrids, primary screen, cell-based, galactose medium, ATP luminescence (AID 1645843;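 active means z-score of at least 1.8 in each of two replicates, scored against plate mean and spread of sample wells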;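 further: positive z means more ATP and so rescue of galactose-driven cybrid death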); details: complex I mutant cybrid cells, 72 h, stronger effect = higher value
# [26] = measured here: epithelial PC-3E GFP cell survival
# [27] = measured here: mesenchymal TEM4-18 mCherry cell survival
# [28] = stronger effect = lower value, cell number ratio, induced over uninduced
# [29] = measured here: relative caspase fold change +Dox/-Dox
# [30] = measured here: total cells with miR-34 induction, stronger effect = lower value
# [31] = measured here: total cells without miR-34 induction
structure (smiles),measurement,setting,value
C[C@H]1[C@H]2CCC3C4CC=C5C[C@@H](N(C)C)CC[C@]5(C)C4CC[C@@]32CN1C (stereo partly drawn),red/green cell ratio (normalised),[1],0.93 (inactive)
same,normalised cell number,[1]; [26],0.89
same,normalised cell number,[1]; [27],0.83
CC(C)(c1ccc(O)cc1)c1ccc(O)cc1,red/green cell ratio (normalised),[1],0.93 (inactive)
same,normalised cell number,[1]; [26],1.17
same,normalised cell number,[1]; [27],1.09
Nc1cc2ccccc2[nH]c1=O,red/green cell ratio (normalised),[1],0.91 (inactive)
same,normalised cell number,[1]; [26],1.14
same,normalised cell number,[1]; [27],1.04
NCCCCNCCCN,inhibition,[2],7.23%
same,score,[3],1
same,rescue above control,[4],-7.17
same,cytochrome c release ratio,[5],1.12
same,inhibition of aggregation,[6],57.8%
same,normalised LDH release,[7],0.936
same,glutamate uptake change,[8],-3.1%
same,inclusion score,[9],2
same,aggregation suppression score,[10],0.846
same,period change,[11],0.115 h (inactive)
same,inhibition,[12],-2% (inactive)
same,fluorescence ratio (interference),[13],1 (inactive)
same,red/green cell ratio (normalised),[1],0.89 (inactive)
same,normalised cell number,[1]; [26],0.98
same,normalised cell number,[1]; [27],0.87
same,remaining activity,[14],101% (inactive)
same,outcome,[15],inactive
same,outcome,[16],inactive
same,outcome,[17],inactive
same,outcome,[18],inactive
same,outcome,[19],inactive
same,outcome,[20],inactive
same,IC50,[21],1.18 nM (active)
same,fold change,[22]; [28],0.943 (inactive) and 0.936 (inactive)
same,fold change,[22]; [29],1.92 and 0.604
same,cell count,[22]; [30],9580 and 9960
same,cell count,[22]; [31],10200 and 10600
same,outcome,[23],inactive
same,luciferase signal,[24],48 AU (inactive)
same,z-score,[25],-0.635 (inactive) and -0.08 (inactive)
COc1c(N2CC[C@@H](CN)C2)c(F)cc2c(=S)c(C(=O)O)cn(C3CC3)c12,red/green cell ratio (normalised),[1],1.12 (inactive)
same,normalised cell number,[1]; [26],1.08
same,normalised cell number,[1]; [27],1.2
NCCOB(c1ccccc1)c1ccccc1,red/green cell ratio (normalised),[1],1.1 (inactive)
same,normalised cell number,[1]; [26],0.8
same,normalised cell number,[1]; [27],0.89
same,remaining activity,[14],110% (inactive)
same,fold change,[22]; [28],0.925 (inactive)
same,fold change,[22]; [29],0.886
same,cell count,[22]; [30],8820
same,cell count,[22]; [31],9540
same,luciferase signal,[24],120 AU (inactive)
same,z-score,[25],1.9 (inactive)
CC(C)C[C@@H](NC(=O)OCC1c2ccccc2-c2ccccc21)C(=O)O,inhibition,[2],-9.47%
same,score,[3],-0.27
same,rescue above control,[4],2.38
same,cytochrome c release ratio,[5],0.77
same,inhibition of aggregation,[6],-14.3%
same,glutamate uptake change,[8],4.64%
same,aggregation suppression score,[10],0.0751
same,red/green cell ratio (normalised),[1],0.8 (inactive)
same,normalised cell number,[1]; [26],1.21
same,normalised cell number,[1]; [27],0.97
same,remaining activity,[14],97.5% (inactive)
same,fold change,[22]; [28],0.883 (inactive)
same,fold change,[22]; [29],0.962
same,cell count,[22]; [30],8270
same,cell count,[22]; [31],9370
same,z-score,[25],-0.5 (inactive)
